# The entries come from a sample that favours the strongest signals as a whole.
# What was measured:
# Experiment in all cases: glycan array binding signal (z-score within array); higher = stronger binding
# Conditions in all cases: glycan notation: IUPAC condensed, linker removed
# [1] = molecular target: Fuc(a1-2)Gal(b1-3)GalNAc(a1-3)[Fuc(a1-2)]Gal(b1-4)Glc
# In short: (§1)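 Arrays were curated from the Consortium for Functional Glycomics database, 3228 in total, and kept only where the protein sequence was available. Binding is expressed as a within-array Z-score. This score was averaged across arrays of the same protein sequence at different concentrations or buffers and across linkers, and negative values can be read as non-binding.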
# [2] = molecular target: Fuc(a1-2)Gal(b1-3)GlcNAc(b1-3)[Gal(b1-4)GlcNAc(b1-6)]Gal(b1-4)Glc
# In short: as §1
# [3] = molecular target: Fuc(a1-2)[Gal(a1-3)]Gal(b1-4)Glc
# In short: as §1
# [4] = molecular target: Fuc(a1-2)[Gal(a1-3)]Gal(b1-4)GlcNAc(b1-2)Man(a1-3)[Fuc(a1-2)[Gal(a1-3)]Gal(b1-4)GlcNAc(b1-2)Man(a1-6)]Man(b1-4)GlcNAc(b1-4)GlcNAc
# In short: as §1
# [5] = molecular target: Fuc(a1-2)[GalNAc(a1-3)]Gal(b1-4)GlcNAc(b1-2)Man(a1-3)[Fuc(a1-2)[GalNAc(a1-3)]Gal(b1-4)GlcNAc(b1-2)Man(a1-6)]Man(b1-4)GlcNAc(b1-4)GlcNAc
# In short: as §1
# [6] = molecular target: Fuc(a1-2)[GalNAc(a1-4)]Gal(b1-4)GlcNAc
# In short: as §1
# [7] = molecular target: Fuc(a1-3)[Gal(b1-4)]GlcNAc(b1-4)Gal(b1-4)[Fuc(a1-3)]GlcNAc(b1-4)Gal(b1-4)[Fuc(a1-3)]GlcNAc
# In short: as §1
# Gal(a1-3)GalNAc = molecular target: Gal(a1-3)GalNAc
# In short: as §1
# [8] = molecular target: Gal(b1-3)[Fuc(a1-4)]GlcNAc(b1-3)Gal(b1-4)[Fuc(a1-3)]GlcNAc
# In short: as §1
# [9] = molecular target: Gal(b1-3)[Fuc(a1-4)]GlcNAc(b1-6)GalNAc
# In short: as §1
# [10] = molecular target: Gal(b1-3)[Neu5Ac(b2-6)]GalNAc
# In short: as §1
# [11] = molecular target: Gal(b1-4)GlcNAc(b1-3)Gal(b1-4)GlcNAc(b1-2)Man(a1-3)[Gal(b1-4)GlcNAc(b1-3)Gal(b1-4)GlcNAc(b1-2)Man(a1-6)]Man(b1-4)GlcNAc(b1-4)[Fuc(a1-6)]GlcNAc
# In short: as §1
# [12] = molecular target: Gal(b1-4)GlcNAc(b1-3)Gal(b1-4)GlcNAc(b1-2)[Gal(b1-4)GlcNAc(b1-3)Gal(b1-4)GlcNAc(b1-6)]Man(a1-6)[Gal(b1-4)GlcNAc(b1-3)Gal(b1-4)GlcNAc(b1-2)Man(a1-3)]Man(b1-4)GlcNAc(b1-4)[Fuc(a1-6)]GlcNAc
# In short: as §1
# [13] = molecular target: Gal(b1-4)GlcNAc(b1-3)Gal(b1-4)GlcNAc(b1-3)Gal(b1-4)GlcNAc(b1-2)[Gal(b1-4)GlcNAc(b1-3)Gal(b1-4)GlcNAc(b1-3)Gal(b1-4)GlcNAc(b1-6)]Man(a1-6)[Gal(b1-4)GlcNAc(b1-3)Gal(b1-4)GlcNAc(b1-3)Gal(b1-4)GlcNAc(b1-2)Man(a1-3)]Man(b1-4)GlcNAc(b1-4)[Fuc(a1-6)]GlcNAc
# In short: as §1
# [14] = molecular target: Gal(b1-4)GlcNAc(b1-3)Gal(b1-4)GlcNAc(b1-3)Gal(b1-4)GlcNAc(b1-3)Gal(b1-4)GlcNAc(b1-2)Man(a1-3)[Gal(b1-4)GlcNAc(b1-3)Gal(b1-4)GlcNAc(b1-3)Gal(b1-4)GlcNAc(b1-3)Gal(b1-4)GlcNAc(b1-2)Man(a1-6)]Man(b1-4)GlcNAc(b1-4)[Fuc(a1-6)]GlcNAc
# In short: as §1
# [15] = molecular target: Gal(b1-4)GlcNAc(b1-3)Gal(b1-4)GlcNAc(b1-3)Gal(b1-4)GlcNAc(b1-3)Gal(b1-4)GlcNAc(b1-2)[Gal(b1-4)GlcNAc(b1-3)Gal(b1-4)GlcNAc(b1-3)Gal(b1-4)GlcNAc(b1-3)Gal(b1-4)GlcNAc(b1-6)]Man(a1-6)[Gal(b1-4)GlcNAc(b1-3)Gal(b1-4)GlcNAc(b1-3)Gal(b1-4)GlcNAc(b1-3)Gal(b1-4)GlcNAc(b1-2)Man(a1-3)]Man(b1-4)GlcNAc(b1-4)[Fuc(a1-6)]GlcNAc
# In short: as §1
# [16] = molecular target: Gal(b1-4)GlcNAc(b1-3)Gal(b1-4)GlcNAc(b1-3)Gal(b1-4)GlcNAc(b1-3)Gal(b1-4)GlcNAc(b1-3)Gal(b1-4)GlcNAc(b1-2)[Gal(b1-4)GlcNAc(b1-3)Gal(b1-4)GlcNAc(b1-3)Gal(b1-4)GlcNAc(b1-3)Gal(b1-4)GlcNAc(b1-3)Gal(b1-4)GlcNAc(b1-6)]Man(a1-6)[Gal(b1-4)GlcNAc(b1-3)Gal(b1-4)GlcNAc(b1-3)Gal(b1-4)GlcNAc(b1-3)Gal(b1-4)GlcNAc(b1-3)Gal(b1-4)GlcNAc(b1-2)Man(a1-3)]Man(b1-4)GlcNAc(b1-4)[Fuc(a1-6)]GlcNAc
# In short: as §1
# [17] = molecular target: Gal(b1-4)GlcNAc(b1-3)Gal(b1-4)GlcNAc(b1-3)Gal(b1-4)GlcNAc(b1-3)Gal(b1-4)GlcNAc(b1-3)Gal(b1-4)GlcNAc(b1-3)Gal(b1-4)GlcNAc(b1-2)Man(a1-3)[Gal(b1-4)GlcNAc(b1-3)Gal(b1-4)GlcNAc(b1-3)Gal(b1-4)GlcNAc(b1-3)Gal(b1-4)GlcNAc(b1-3)Gal(b1-4)GlcNAc(b1-3)Gal(b1-4)GlcNAc(b1-2)Man(a1-6)]Man(b1-4)GlcNAc(b1-4)GlcNAc
# In short: as §1
# [18] = molecular target: Gal(b1-4)GlcNAc(b1-6)[Gal(b1-3)]GalNAc
# In short: as §1
# [19] = molecular target: GalNAc(a1-3)GalNAc(b1-3)Gal(a1-4)Gal(b1-4)Glc
# In short: as §1
binder,measurement,setting,value
Gal 8 (Homo sapiens) (protein) MLSLNNLQNIIYNPVIPYVGTIPDQLDPGTLIVICGHVPSDADRFQVDLQNGSSVKPRADVAFHFNPRFKRAGCIVCNTLINEKWGREEITYDTPFKREKSFEIVIMVLKDKFQVAVNGKHTLLYGHRIGPEKIDTLGIYGKVNIHSIGFSFSSDLQSTQASSLELTEISRENVPKSGTPQLQTVSPSWDLQGHGSETFCSVLWTRVFLEIAFCRPIGLTVASFQSLPFAARLNTPMGPGRTVVVKGEVNANAKSFNVDLLAGKSKDIALHLNPRLNIKAFVRNSFLQESWGEEERNITSFPFSPGMYFEMIIYCDVREFKVAVNGVHSLEYKHRFKELSSIDTLEINGDIHLLEVRSW,glycan array binding signal (z-score),[1],0.572
same,glycan array binding signal (z-score),[2],0.003
same,glycan array binding signal (z-score),[3],4.4
same,glycan array binding signal (z-score),[4],4.31
same,glycan array binding signal (z-score),[5],5.81
same,glycan array binding signal (z-score),[6],-0.357
same,glycan array binding signal (z-score),[7],-0.35
same,glycan array binding signal (z-score),Gal(a1-3)GalNAc,-0.387
same,glycan array binding signal (z-score),[8],-0.39
same,glycan array binding signal (z-score),[9],-0.355
same,glycan array binding signal (z-score),[10],-0.387
same,glycan array binding signal (z-score),[11],3.06
same,glycan array binding signal (z-score),[12],6.42
same,glycan array binding signal (z-score),[13],6.12
same,glycan array binding signal (z-score),[14],3.61
same,glycan array binding signal (z-score),[15],5.79
same,glycan array binding signal (z-score),[16],5.3
same,glycan array binding signal (z-score),[17],5.33
same,glycan array binding signal (z-score),[18],-0.305
same,glycan array binding signal (z-score),[19],0.169

# — the supplement of paper PMC8728848
